Results as given in publication PMC5540273 (PLoS ONE, 2017).

tested on: RIPK1; details: concentration: 1 μM, replicates: in singlicate; n = 1
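Note: KINOMEscan kinase panel screen.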

SMILES | %Inh [%]
Nc1ncc(-c2ccc3nccc(-c4ccncc4)c3c2)cc1S(=O)(=O)N1CCOCC1 [GSK1627798] | 0
Cn1cc(-c2ccc3c(c2)CCN3C(=O)Cc2cccc(Cl)c2)c2c(N)ncnc21 [GSK2606590] | 100
CC(C)(C)c1ccc2nccc(Nc3cccc(O)c3)c2c1 [GW856795] | 0
CC(=O)Nc1nc2cnc(Nc3cc(NC(=O)c4cccc(C5(C#N)CC5)c4Cl)ccc3C)nc2s1 | 2
COc1cc(Nc2nccc(N3CCC(NC(=O)c4cc5ccccc5s4)C3)n2)cc(OC)c1OC (centres unmarked) [GSK1379760] | 24
Cc1occc1-c1ncc(OC[C@@H](N)Cc2c[nH]c3ccccc23)cc1-c1ccc2[nH]nc(C)c2c1.O=C(O)C(F)(F)F [GSK682037] | 0
C[C@@H]1CC[C@@H](C(=O)Nc2ccccc2)CN1c1cc(-c2ccc3c(N)n[nH]c3c2)nc(N)n1 [GSK2286062] | 31
CCn1c(-c2nonc2N)nc2c(C#CC(C)(C)O)ncc(OCCCCN)c21.O=C(O)C(F)(F)F.O=C(O)C(F)(F)F [GSK507274] | 0
O=c1[nH]cc(-c2ccc(N3CCOCC3)cc2)c2sc(-c3cn[nH]c3)cc12 [GSK2276055] | 18
COc1cccc(C2=C(Nc3ccc(Cl)c(C(=O)O)c3)C(=O)NC2=O)c1 [SB-390769] | 0

tested on: RIPK2; details: concentration: 1 μM, replicates: in singlicate; n = 1

SMILES | %Inh [%]
COC(=O)Nc1nc2cc(Oc3ccc(NC(=O)Nc4cc(C(F)(F)F)ccc4F)cn3)ccc2[nH]1.Cl.Cl [GW681170] | 58
Fc1ccc(-c2ncn(C3CCNCC3)c2-c2ccnc(Oc3ccc(-c4ccccc4)cc3)n2)cc1 [SB-245391] | 70
Cc1ccc(C)c(NC(=O)NC2CCN(c3ccnc(Nc4ccc(F)cc4)n3)C2)c1 (centres unmarked) [GSK1379720] | 0
CSc1cccc2c(-c3ccncn3)c(-c3ccc(F)cc3)nn12 [GW514786] | 43
Oc1cc(Nc2ccnc3cc(I)ccc23)ccc1F [GW552771] | 50
Cc1ccc(S(=O)(=O)Nc2ccc(Nc3nccc(Nc4cccc5[nH]ncc45)n3)cc2)cc1 [GSK581271] | 69
COc1cccc(-c2ccc3c(NC(=O)C4CC4)n[nH]c3n2)c1 [SB-710903] | 15
O=C(Nc1cccc(-c2nn3ccccc3c2-c2ccnc(Nc3cccc(C(F)(F)F)c3)n2)c1)c1c(F)cccc1F [GSK292658] | 63
Cl.Cl.NCC(NCc1ccc(-c2ccnc3[nH]ccc23)s1)c1ccccc1 (centres unmarked) [GSK1321565] | 0
CCn1c(-c2nonc2N)nc2c(C#CC(C)(C)O)nc(OC[C@H](N)c3ccccc3)cc21 [GSK943949] | 0
COCCOCCOc1cc2ncc3c4ccc(C#N)cc4[nH]c3c2cc1OC | 0
Clc1ccc(-c2nn3ncccc3c2-c2ccnc(Nc3ccc4c(c3)OCCO4)n2)cc1 [GW829116] | 83
COc1cccc(NC(=O)NC2CCN(c3ccnc(Nc4cc(OC)c(OC)c(OC)c4)n3)C2)c1 (centres unmarked) [GSK1379763] | 29
COc1cccc(C(=O)Nc2cccc(Oc3ccc4nc(NC(=O)C5CC5)cn4n3)c2)c1 | 50
CN(C)Cc1ccc(-c2ccc3c(Nc4ccc(Oc5ccccn5)cc4)ccnc3c2)o1 [GW567148] | 95.3
Nc1ncc(-c2cccnc2)c2scc(-c3ccc4c(c3)CCN4C(=O)Cc3ccccc3)c12 [GSK683281] | 82
COc1ccc(Nc2nccc(NCCNC(=O)c3cc4ccccc4s3)n2)cc1 [GSK1379896] | 12
O=C(Nc1n[nH]c2nc(-c3ccc(O)cc3)ccc12)C1CC1 [SB-710363] | 0
O=C(Nc1cccc(-c2nn3ccccc3c2-c2ccnc(Nc3cccc(F)c3)n2)c1)c1c(F)ccc(F)c1Cl [GSK357952] | 35

SMILES | %Inh [%]
CN1CCN(Cc2cccc(-c3ccc4c(Nc5ccc(Oc6ccccc6)cc5)ccnc4c3)c2)CC1 [GW578342] | 98.6
COc1cc(Nc2nccc(N3CCC(NC(=O)Nc4cccc(C(C)=O)c4)C3)n2)cc(OC)c1OC (centres unmarked) [GSK1379753] | 22
c1ccc(Oc2ccc(Nc3ccnc4cc(-c5ccc(CNCCN6CCOCC6)o5)ccc34)cc2)nc1 [GW567145] | 93.5
CC(C)c1nc(-c2cccc(NS(=O)(=O)c3c(F)cccc3F)c2F)c(-c2ccnc(Nc3ccc(N4CCOCC4)nc3)n2)s1 [GSK2008607] | 96.3
C[C@@H](Oc1cc(-n2cnc3cc(-c4ccnc(NCCS(C)(=O)=O)c4)ccc32)sc1C(N)=O)c1ccccc1Cl [GSK907232] | 14
Cn1cc(-c2[nH]c3cc(NC(=O)[C@H](N)C4CCCCC4)cc4c3c2C=NNC4=O)cn1 | 2
CCS(=O)(=O)c1ccc(OC)c(Nc2nccc(-c3c(-c4cccc(NC(=O)c5c(F)cccc5F)c4)nn4ncccc34)n2)c1 [GSK326180] | 83
Cl.NC(=O)c1cccc(Nc2nccc(Nc3ccc(Oc4c(Cl)cccc4Cl)c(Cl)c3)n2)c1 [GW659009] | 84
Nc1ncc(-c2ccc3nccc(-c4ccncc4)c3c2)cc1S(=O)(=O)N1CCOCC1 [GSK1627798] | 1
Cn1cc(-c2ccc3c(c2)CCN3C(=O)Cc2cccc(Cl)c2)c2c(N)ncnc21 [GSK2606590] | 15
CC(C)(C)c1ccc2nccc(Nc3cccc(O)c3)c2c1 [GW856795] | 34
CC(=O)Nc1nc2cnc(Nc3cc(NC(=O)c4cccc(C5(C#N)CC5)c4Cl)ccc3C)nc2s1 | 0
COc1cc(Nc2nccc(N3CCC(NC(=O)c4cc5ccccc5s4)C3)n2)cc(OC)c1OC (centres unmarked) [GSK1379760] | 7
Cc1occc1-c1ncc(OC[C@@H](N)Cc2c[nH]c3ccccc23)cc1-c1ccc2[nH]nc(C)c2c1.O=C(O)C(F)(F)F [GSK682037] | 12
C[C@@H]1CC[C@@H](C(=O)Nc2ccccc2)CN1c1cc(-c2ccc3c(N)n[nH]c3c2)nc(N)n1 [GSK2286062] | 0
CCn1c(-c2nonc2N)nc2c(C#CC(C)(C)O)ncc(OCCCCN)c21.O=C(O)C(F)(F)F.O=C(O)C(F)(F)F [GSK507274] | 18
O=c1[nH]cc(-c2ccc(N3CCOCC3)cc2)c2sc(-c3cn[nH]c3)cc12 [GSK2276055] | 0
COc1cccc(C2=C(Nc3ccc(Cl)c(C(=O)O)c3)C(=O)NC2=O)c1 [SB-390769] | 21
